A short description of experiment [1]: qHTS assay to test for compound auto fluorescence at 460 nm (blue) in HEK293 cell free culture (AID 720681). An outline of the steps:
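Blue fluorescence (Ex 405/Em 460 nm, triamterene-equivalent) was read immediately after pin transfer of compound or DMSO into medium (DMEM, 10% FBS) without cells.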
In general terms: In qHTS, concentration-response curves come from the screen itself.

A short description of experiment [2]: qHTS assay to test for compound auto fluorescence at 535 nm (green) in HEK293 cell free culture (AID 720682). In a few lines:
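Fluorescein serves as the green reference fluorophore; each compound's intrinsic emission at 535 nm (excitation 485 nm) is reported as an equivalent amount of that dye, measured in serum-containing DMEM without cells.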

Experiment [3] can be described thus: qHTS assay to test for compound auto fluorescence at 590 nm (red) in HEK293 cell free culture (AID 720683). In a few lines:
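Red-channel autofluorescence of compounds in culture medium (DMEM, 10% FBS), no cells, measured at 540/590 nm. Rose Bengal sodium is the reference fluorophore for equivalence.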

Experiment [4] can be described thus: qHTS assay to test for compound auto fluorescence at 590 nm (red) in HepG2 cell free culture (AID 720684). In a few lines:
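Steps: dispense MEM/10% FBS medium, no cells; pin compound or DMSO vehicle; read red channel, Ex/Em 540/590 nm. Output given as Rose Bengal sodium equivalents.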

Experiment [5] is described as follows: qHTS assay to test for compound auto fluorescence at 460 nm (blue) in HepG2 cell free culture (AID 720685). An outline of the steps: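 Compound (23 nL) or DMSO pinned into cell-free MEM with 10% FBS; blue fluorescence read at 405/460 nm excitation/emission, expressed as auto-fluorescence equivalency to triamterene.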
Experiment [6] can be described thus: qHTS assay to test for compound auto fluorescence at 535 nm (green) in HepG2 cell free culture (AID 720686).
A short description of experiment [7]: qHTS assay to test for compound auto fluorescence at 460 nm (blue) in HepG2 cells (AID 720687). In a few lines: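 Blue-channel autofluorescence (Ex/Em 405/460 nm, triamterene-equivalent) was measured after 1 hr compound exposure at 37 C, 5% CO2. Cells were HepG2, plated overnight at 37 C in MEM plus 10% FBS.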
Experiment [8] deals with Glucocorticoid receptor (Homo sapiens) (UniProt P04150). The experiment is described as follows: qHTS assay to identify small molecule agonists of the glucocorticoid receptor (GR) signaling pathway (AID 720691; active means well fitted activation curve with a large enough effect in the signal ratio in the repeat runs, not every such curve was filed as active; the % refers to the signal ratio). An outline of the steps: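 Fluorescence intensity from LiveBLAzer B/G FRET substrate (2 h, room temperature) reports beta-lactamase expression driven by the glucocorticoid response element in GR-bla HeLa cells after 18 h compound exposure at 37 C.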
Chain of Glucocorticoid receptor (Homo sapiens) (P04150 whole entry, looked up): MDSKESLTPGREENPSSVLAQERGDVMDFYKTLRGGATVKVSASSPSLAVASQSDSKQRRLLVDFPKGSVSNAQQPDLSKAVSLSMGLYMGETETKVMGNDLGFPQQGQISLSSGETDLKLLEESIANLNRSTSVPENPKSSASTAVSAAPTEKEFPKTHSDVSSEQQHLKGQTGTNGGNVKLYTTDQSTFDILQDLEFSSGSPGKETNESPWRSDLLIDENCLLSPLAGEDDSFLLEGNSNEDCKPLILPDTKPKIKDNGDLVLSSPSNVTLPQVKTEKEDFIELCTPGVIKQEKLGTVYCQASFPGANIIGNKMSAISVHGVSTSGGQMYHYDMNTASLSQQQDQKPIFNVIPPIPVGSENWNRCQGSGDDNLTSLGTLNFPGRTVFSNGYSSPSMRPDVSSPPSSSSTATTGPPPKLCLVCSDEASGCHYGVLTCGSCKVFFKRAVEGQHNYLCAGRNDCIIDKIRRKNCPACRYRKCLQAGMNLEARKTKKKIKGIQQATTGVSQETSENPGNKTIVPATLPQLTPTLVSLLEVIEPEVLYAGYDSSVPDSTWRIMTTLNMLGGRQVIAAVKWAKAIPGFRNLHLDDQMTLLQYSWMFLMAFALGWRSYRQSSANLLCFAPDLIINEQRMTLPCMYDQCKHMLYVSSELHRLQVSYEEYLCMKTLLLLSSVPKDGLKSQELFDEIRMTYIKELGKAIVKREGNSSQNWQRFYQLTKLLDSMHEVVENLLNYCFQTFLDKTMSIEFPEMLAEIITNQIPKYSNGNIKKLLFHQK

The target is the same in experiment [9]. The experiment is described as follows: qHTS assay to identify small molecule antagonists of the glucocorticoid receptor (GR) signaling pathway (AID 720692; active means well fitted inhibition curve with a large enough effect in the signal ratio in the repeat runs, not every such curve was filed as active; the % refers to the signal ratio; further: potency means the concentration at half of the fitted maximal effect). An outline of the steps:
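HeLa GR-bla cells; cmpd + dex 5 nM final, 18 h 37 C; LiveBLAzer B/G FRET substrate 2 h RT; fluorescence intensity read. Antagonist mode, qHTS.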

Several values for one entry are separate records, joined by “and”; a condition that tells them apart may be missing. Equal values may be shown once. Records with an inconclusive call do not appear. Activity calls are given as the source filed them. Unless noted, the call rests on the fitted dose curve; in most records, active means well fitted curve in the direction sought with a large enough effect in the repeat runs; inconclusive means weak or mixed curves; inactive means flat fitted curve, though single readings scatter.

As to `C[N+](C)(C)Cc1ccccc1`, the molecule was called inactive in experiment [1], in [2], in experiment [3], in [4], in [5] and in [6]. The molecule was called inactive in experiment [7] and in [8]. For the same molecule, the Potency result in experiment [9] is “inactive”.
With `O=c1[nH]c(=O)n(Cl)c(=O)n1Cl`, the call in experiment [1], in [2], in experiment [3], in experiment [4], in experiment [5] and in experiment [6] was inactive. For the same molecule, the result in experiment [7] and in [8] was inactive. In experiment [9], the Potency entry was “inactive”.
On to `COc1ccccc1N`, for which the result in experiment [1], in [2], in [3], in [4], in experiment [5] and in [6] was inactive. The outcome in [7] was inactive.
Turning to `CCCCCCCCn1cc[n+](C)c1`, the molecule was called inactive in [1], in experiment [2], in [3], in [4], in [5] and in experiment [6]. Further, in [7], the molecule was classed as inactive.
Consider `C1CCC(NC2CCCCC2)CC1`, for which the result in experiment [1], in experiment [2], in experiment [3], in experiment [4], in experiment [5] and in experiment [6] was inactive. The result in [7] and in experiment [8] was inactive. Also, the Potency entry in experiment [9] was “inactive”.
In the case of `CCC[N+]1(C)CCCCC1`, the call in experiment [1], in experiment [2], in [3], in experiment [4], in experiment [5] and in experiment [6] was inactive. In addition, the call in experiment [7] was inactive.
On to `O=C(O)COc1ccc(Cl)cc1Cl`, for which the molecule was classed as inactive in experiment [1], in experiment [2], in [3], in experiment [4], in experiment [5] and in experiment [6]. In addition, the outcome in experiment [7] and in experiment [8] was inactive. The Potency result in experiment [9] is “inactive”.
Take `CCOP(=S)(OCC)Oc1ccc2c(C)c(Cl)c(=O)oc2c1`: the call in experiment [1], in [2], in experiment [3], in experiment [4], in experiment [5] and in [6] was inactive. Also, the result in experiment [7] and in experiment [8] was inactive.
On to `O=[N+]([O-])c1ccccc1O`, for which the molecule was called inactive in [1], in experiment [2], in experiment [3], in [4], in experiment [5] and in [6]. Also, the molecule was classed as inactive in [7] and in experiment [8]. Further, the Potency result in experiment [9] was “inactive”.
For `O=C(O)C(Cl)Cl`, the outcome in experiment [1], in experiment [2], in experiment [3], in [4], in [5] and in experiment [6] was inactive. Further, the result in [7] and in [8] was inactive. For the same molecule, the Potency result in [9] is “inactive”.
With `CCCn1cc[n+](C)c1`, the call in experiment [1], in experiment [2], in experiment [3], in experiment [4], in experiment [5] and in experiment [6] was inactive. In addition, the molecule was called inactive in experiment [7] and in experiment [8]. Also, the Potency result in [9] is “inactive”.
Take `Nc1ccccc1`: the molecule was classed as inactive in experiment [1], in experiment [2], in [3], in experiment [4], in experiment [5] and in experiment [6]. Further, the outcome in experiment [7] and in [8] was inactive. The Potency entry in experiment [9] was “inactive”.
Turning to `CCC[N+]1(C)CCCC1`, the molecule was called inactive in [1], in experiment [2], in [3], in experiment [4], in experiment [5] and in experiment [6]. Besides, in experiment [7], the outcome was inactive.
For `CCNc1nc(Cl)nc(NCC)n1`, the outcome in experiment [1], in [2], in experiment [3], in [4], in experiment [5] and in experiment [6] was inactive. Further, the molecule was classed as inactive in experiment [7] and in [8]. Also, the Potency entry in experiment [9] was “inactive”.
Take `COP(=O)(OC)OC=C(Cl)Cl`: the result in [1], in experiment [2], in [3], in experiment [4], in experiment [5] and in experiment [6] was inactive. The result in experiment [7] was inactive.
As to `CC[N+]1(C)CCCC1`, the molecule was classed as inactive in experiment [1], in experiment [2], in experiment [3], in [4], in [5] and in experiment [6]. The call in [7] and in [8] was inactive. Also, in experiment [9], the Potency entry was “inactive”.
With `CC(=O)O`, the outcome in experiment [1], in [2], in [3], in experiment [4], in experiment [5] and in [6] was inactive. For the same molecule, the molecule was classed as inactive in [7].
Consider `CCCCCCCCCCCCCCCCn1cc[n+](C)c1`, for which the outcome in experiment [1], in [2], in experiment [3], in [4], in [5] and in [6] was inactive. The molecule was called inactive in [7] and in [8]. Also, in experiment [9], the Potency result was “inactive”.
As for `CCCCCCCCCCCCOS(=O)(=O)O`, the result in experiment [1], in experiment [2], in experiment [3], in [4], in experiment [5] and in experiment [6] was inactive. The molecule was classed as inactive in experiment [7] and in experiment [8]. In experiment [9], the Potency entry was “inactive”.
On to `CCCCCC[n+]1ccccc1`, for which the molecule was classed as inactive in experiment [1], in [2], in experiment [3], in experiment [4], in experiment [5] and in experiment [6]. Further, the molecule was called inactive in [7].
On to `CCCCCCCCCCCCn1cc[n+](C)c1`, for which the molecule was classed as inactive in experiment [1], in [2], in [3], in experiment [4], in experiment [5] and in experiment [6]. Moreover, the call in experiment [7] and in experiment [8] was inactive. The Potency result in experiment [9] was “inactive”.
Take `O=c1nc(O)n(Cl)c(=O)n1Cl`: the call in experiment [1], in [2], in [3], in [4], in [5] and in experiment [6] was inactive. Besides, the outcome in experiment [7] and in [8] was inactive. Moreover, the Potency entry in experiment [9] is “inactive”.
For the molecule `CCCC[n+]1cccc(C)c1`, the result in experiment [1], in experiment [2], in experiment [3], in experiment [4], in [5] and in experiment [6] was inactive. Further, the call in [7] and in [8] was inactive. The Potency result in experiment [9] was “inactive”.
As for `CC(Cl)(Cl)C(=O)O`, the outcome in experiment [1], in experiment [2], in [3], in experiment [4], in experiment [5] and in experiment [6] was inactive. In addition, the molecule was classed as inactive in experiment [7] and in experiment [8]. Besides, the Potency entry in [9] was “inactive”.
Consider `Cc1cc(Cl)ccc1OCC(=O)O`, for which the molecule was classed as inactive in experiment [1], in experiment [2], in experiment [3], in experiment [4], in [5] and in [6]. In addition, the molecule was called inactive in experiment [7] and in experiment [8]. Moreover, the Potency result in experiment [9] was “inactive”.
In the case of `CCCCCCCCCCCCCC[P+](CCCCCC)(CCCCCC)CCCCCC`, the outcome in experiment [1], in experiment [2], in experiment [3], in experiment [4], in [5] and in [6] was inactive. Moreover, the molecule was called inactive in experiment [7] and in [8].
Turning to `O=[N+]([O-])O`, the outcome in experiment [1], in experiment [2], in experiment [3], in experiment [4], in experiment [5] and in experiment [6] was inactive. The molecule was called inactive in [7] and in experiment [8]. In addition, the Potency result in experiment [9] is “inactive”.
On to `N#CS`, for which the molecule was classed as inactive in experiment [1], in experiment [2], in experiment [3], in [4], in experiment [5] and in experiment [6]. The call in experiment [7] and in experiment [8] was inactive. Further, the Potency entry in experiment [9] is “inactive”.
Consider `CCCCCCCCCCn1cc[n+](C)c1`, for which the molecule was called inactive in experiment [1], in [2], in [3], in experiment [4], in [5] and in experiment [6]. Further, the molecule was classed as inactive in [7] and in [8]. For the same molecule, the Potency in experiment [9] was 15.6 µM (active) and 39.1 µM (active).
Take `CCCC[n+]1ccccc1C`: the result in experiment [1], in [2], in experiment [3], in experiment [4], in [5] and in experiment [6] was inactive. In addition, in experiment [7], the call was inactive.
With `O=P1(N(CCCl)CCCl)NCCCO1` (centres undefined), the outcome in experiment [1], in experiment [2], in experiment [3], in [4], in experiment [5] and in experiment [6] was inactive. The molecule was called inactive in experiment [7] and in experiment [8]. The Potency entry in experiment [9] was “inactive”.
Consider `CCCCCCn1cc[n+](C)c1`, for which the call in [1], in experiment [2], in experiment [3], in experiment [4], in experiment [5] and in experiment [6] was inactive. In [7], the result was inactive.
For `O=C(O)c1ccccc1O`, the call in experiment [2] was inactive.

Values taken from PubChem BioAssay (Tox21).
